The record followed here is PubChem BioAssay (Tox21).

Experiment [1] in a line: qHTS assay to identify small molecule agonists of the estrogen receptor alpha (ER-alpha) signaling pathway in the presence of an antagonist - cell viability counter screen (AID 1259386). Further: nearly all actives have a fitted effect of over 30% in size. Further: potency means the concentration at half of the fitted maximal effect. In a few lines: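 Compounds tested at 15 concentrations for 22 h at 37C alongside 10.0nM (final) ICI-182,780 antagonist, in VM7Luc4E2 cells grown in phenol red-free, charcoal-stripped medium. Viability read by CellTiter-Fluor fluorescence after 1 h reagent incubation.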
For orientation: qHTS replaces the single test concentration by a dilution series.

For experiment [2], the target named is Progesterone receptor (Homo sapiens) (UniProt P06401). Kind of experiment: qHTS assay to identify small molecule agonists of the progesterone receptor (PR) signaling pathway (AID 1346784; calls by dose curve; further: nearly all actives have a fitted effect of over 30% in size). In a few lines: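 Reporter assay, GripTite PR-UAS-bla HEK 293T cells: 16 hr exposure to DMSO-dissolved compounds at 37C, 5% CO2, in steroid-depleted (2% charcoal-stripped FBS) medium; beta-lactamase measured by FRET fluorescence.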

Experiment [3] has the same target. Kind of experiment: qHTS assay to identify small molecule antagonists of the progesterone receptor (PR) signaling pathway (AID 1346795; active means well fitted inhibition curve with a large enough effect in the signal ratio in the repeat runs, not every such curve was filed as active; the % refers to the signal ratio). In a few lines:
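Stimulus R5020 at 1 nM final; cells HEK293T PR-UAS-bla; medium with 2% charcoal-stripped FBS; compound exposure 16 hr at 37C, 5% CO2; detection by FRET beta-lactamase substrate, 2 hr, room temperature.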

The nature of experiment [4]: qHTS assay to identify small molecule antagonists of the progesterone receptor (PR) signaling pathway - cell viability counter screen (AID 1346798). Further: series mostly up to about 92 µM; nearly all actives have a fitted effect of over 50% in size. Put shortly: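 In the same plates used for the beta-lactamase readout, cell viability of compound- and R5020-treated PR-UAS-bla HEK293T cells (16 hr, 37C) was assessed by CellTiter-Glo luminescence.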
The nature of experiment [5]: qHTS assay to identify small molecule agonists of the progesterone receptor (PR) signaling pathway - cell viability counter screen (AID 1346799; calls by dose curve; further: nearly all actives have a fitted effect of over 45% in size). Put shortly: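 Multiplexed viability read: CellTiter-Glo luminescence, 30 min RT, following LiveBLAzer FRET measurement on PR-UAS-bla HEK293T cells exposed to compounds 16 hr.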
Experiment [6] in a line: qHTS assay to identify small molecule antagonists of the TGF-beta/Smad signaling pathway - cell viability counter screen (AID 1346824). Further: nearly all actives have a fitted effect of over 50% in size. In a few lines:
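Cytotoxicity counter-screen run in the same wells as the beta-lactamase Smad reporter read: CellTiter-Glo luminescence after 30 min at room temperature. HEK 293T SBE-bla cells had 5 hr compound exposure at 37 C with TGF-beta1 (0.25 ng/mL stock).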

Experiment [7] can be described thus: qHTS assay to identify small molecule agonists of the TGF-beta/Smad signaling pathway - cell viability counter screen (AID 1346829). Further: top concentration of the series differs between compounds; nearly all actives have a fitted effect of over 45% in size. Put shortly:
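In parallel with the Smad reporter read, viability of HEK 293T cells stably carrying SBE-bla is quantified by ATP luminescence following 5 hr compound treatment.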

Experiment [8] in a line: qHTS assay to identify small molecule agonists of the TGF-beta/Smad signaling pathway (AID 1346859; active means well fitted activation curve with a large enough effect in the signal ratio in the repeat runs, not every such curve was filed as active; the % refers to the signal ratio; further: series mostly up to about 77 µM). In a few lines:
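Screening used HEK 293T SBE-bla cells at 4,000/well. Test agents: 5 hr, 37 C. Detection: FRET substrate, 2 hr RT, then excitation 405 nm with emissions at 460 and 530 nm.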

The target of experiment [9] is Thyrotropin-releasing hormone receptor (Homo sapiens) (UniProt P34981). Kind of experiment: qHTS assay to identify small molecule antagonists of the thyrotropin-releasing hormone receptor (TRHR) signaling pathway (AID 1346877; active means well fitted inhibition curve with a large enough effect in the repeat runs, not every such curve was filed as active; further: series mostly up to about 51 µM). Put shortly:
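Antagonist mode: after a 5 min room-temperature compound exposure, cells were stimulated with 1 nM (final) TRH. Dye-loaded TRHR-HEK293 cells were used, and calcium-dependent fluorescence was followed for 3 min, with 15-point titrations run in triplicate.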

For experiment [10] the target is unchanged. Kind of experiment: qHTS assay to identify small molecule agonists of the thyrotropin-releasing hormone receptor (TRHR) signaling pathway (AID 1346891; calls by dose curve; further: series mostly up to about 58 µM). In a few lines: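 Readout was intracellular calcium fluorescence in TRHR-Hek293 cells. Cells were incubated 18 h, dye-loaded 2 h at 37 °C, and treated with compound in agonist mode.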
Experiment [11] in a line: Caspase-3/7 induction in HepG2 cells by small molecules, qHTS assay (AID 1346978). Further: nearly all actives have a fitted effect of over 15% in size. In a few lines: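 Caspase-3/7 induction was measured by Caspase-Glo 3/7 luminescence (30 min, room temperature) after a 17 hr compound exposure of wild-type HepG2 cells seeded at 2,000 per well and pre-incubated 5 hr.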
Experiment [12] is described as follows: Caspase-3/7 induction in CHO-K1 cells by small molecules, qHTS cell viability counter screen (AID 1346979). Further: nearly all actives have a fitted effect of over 35% in size. Further: potency means the concentration at half of the fitted maximal effect. In a few lines: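 Following a 5hr settling period, CHO-K1 cells at 1,500 per well received DMSO-dissolved compounds. Cell viability was quantified 16hr later by CellTiter-Fluor fluorescence, measured after 1hr with reagent at 37C.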
Experiment [13] in a line: Caspase-3/7 induction in CHO-K1 cells by small molecules, qHTS assay (AID 1346980). Further: nearly all actives have a fitted effect of over 15% in size. Put shortly:
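Luminescent Caspase-Glo 3/7 read (30min, room temperature) quantified apoptosis induction. Cells were wild-type CHO-K1, treated with compound for 17hr at 37 C and 5% CO2.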

In experiment [14] the target is Nuclear receptor subfamily 1 group I member 2 (Homo sapiens) (UniProt O75469). Kind of experiment: Human pregnane X receptor (PXR) small molecule agonists, qHTS assay (AID 1346982). Further: nearly all actives have a fitted effect of over 35% in size. Further: potency means the concentration at half of the fitted maximal effect. In a few lines: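 Agonist mode: luminescence from ONE-Glo after 24 h compound exposure at 37C in HepG2 cells carrying hPXR-responsive CYP3A4 luciferase, plated in charcoal-stripped serum medium 5 h beforehand.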

Experiment [15] deals with Thyrotropin receptor (Homo sapiens) (UniProt P16473). As to the kind of experiment: qHTS assay to identify small molecule antagonists of the thyroid stimulating hormone receptor (TSHR) signaling pathway (AID 1259385; calls by dose curve; further: nearly all actives have a fitted effect of over 20% in size). In a few lines: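 Antagonist mode: compound-treated TSHR-expressing HEK293 cells were stimulated with 1.5 ng/mL TSH (final) in presence of Ro20-1724 for 30 min at RT. HTRF cAMP detection after 1 h; each compound tested at 15 concentrations, triplicate.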

Experiment [16] can be described thus: Human pregnane X receptor (PXR) small molecule agonists, qHTS cell viability counter screen (AID 1346977). Further: nearly all actives have a fitted effect of over 50% in size. Further: potency means the concentration at half of the fitted maximal effect. In a few lines: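 In each well, the PXR reporter HepG2 line was checked for viability: CellTiter-Fluor reagent added 23hr post-dosing, fluorescence read after 1hr incubation at 37C.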
Experiment [17] in a line: Caspase-3/7 induction in HepG2 cells by small molecules, qHTS cell viability counter screen (AID 1346981). Further: nearly all actives have a fitted effect of over 30% in size. Further: potency means the concentration at half of the fitted maximal effect. In a few lines: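 CellTiter-Fluor fluorescence measured viability in the same wells used for Caspase-Glo 3/7. HepG2 (wild type) at 2,000 cells/well were pre-incubated 5 hr, dosed, and given reagent at 16 hr, with 1 hr further at 37C.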

The structures appear in SMILES notation. Inconclusive results are not listed. Active and inactive are the calls of the source. Unless noted, the call rests on the fitted dose curve; in most records, active means well fitted curve in the direction sought with a large enough effect in the repeat runs; inconclusive means weak or mixed curves; inactive means no such curve, though single readings can be large; an effect the other way counts as inactive or inconclusive.

Chain of Thyrotropin receptor (Homo sapiens) (P16473 whole entry, looked up): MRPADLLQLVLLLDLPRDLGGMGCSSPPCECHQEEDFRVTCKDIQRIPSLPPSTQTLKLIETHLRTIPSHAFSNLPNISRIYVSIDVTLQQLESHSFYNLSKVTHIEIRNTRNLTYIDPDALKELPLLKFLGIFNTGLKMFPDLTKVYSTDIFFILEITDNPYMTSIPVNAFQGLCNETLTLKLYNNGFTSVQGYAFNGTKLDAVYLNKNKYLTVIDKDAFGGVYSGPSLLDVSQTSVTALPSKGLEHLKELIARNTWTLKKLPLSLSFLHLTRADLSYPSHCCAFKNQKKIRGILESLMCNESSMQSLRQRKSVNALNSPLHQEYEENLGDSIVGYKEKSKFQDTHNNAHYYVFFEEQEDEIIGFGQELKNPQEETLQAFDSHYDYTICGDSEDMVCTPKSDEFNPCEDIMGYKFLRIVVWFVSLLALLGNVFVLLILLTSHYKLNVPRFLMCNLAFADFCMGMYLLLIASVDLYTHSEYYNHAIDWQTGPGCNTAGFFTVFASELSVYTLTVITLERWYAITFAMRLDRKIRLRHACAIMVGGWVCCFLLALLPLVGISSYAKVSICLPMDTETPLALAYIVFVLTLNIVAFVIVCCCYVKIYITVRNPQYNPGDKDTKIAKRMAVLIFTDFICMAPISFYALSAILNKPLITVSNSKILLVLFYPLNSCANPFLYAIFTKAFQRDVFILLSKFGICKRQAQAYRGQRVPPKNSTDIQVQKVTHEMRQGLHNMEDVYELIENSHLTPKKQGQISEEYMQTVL
Chain of Progesterone receptor (Homo sapiens) (P06401 whole entry, looked up): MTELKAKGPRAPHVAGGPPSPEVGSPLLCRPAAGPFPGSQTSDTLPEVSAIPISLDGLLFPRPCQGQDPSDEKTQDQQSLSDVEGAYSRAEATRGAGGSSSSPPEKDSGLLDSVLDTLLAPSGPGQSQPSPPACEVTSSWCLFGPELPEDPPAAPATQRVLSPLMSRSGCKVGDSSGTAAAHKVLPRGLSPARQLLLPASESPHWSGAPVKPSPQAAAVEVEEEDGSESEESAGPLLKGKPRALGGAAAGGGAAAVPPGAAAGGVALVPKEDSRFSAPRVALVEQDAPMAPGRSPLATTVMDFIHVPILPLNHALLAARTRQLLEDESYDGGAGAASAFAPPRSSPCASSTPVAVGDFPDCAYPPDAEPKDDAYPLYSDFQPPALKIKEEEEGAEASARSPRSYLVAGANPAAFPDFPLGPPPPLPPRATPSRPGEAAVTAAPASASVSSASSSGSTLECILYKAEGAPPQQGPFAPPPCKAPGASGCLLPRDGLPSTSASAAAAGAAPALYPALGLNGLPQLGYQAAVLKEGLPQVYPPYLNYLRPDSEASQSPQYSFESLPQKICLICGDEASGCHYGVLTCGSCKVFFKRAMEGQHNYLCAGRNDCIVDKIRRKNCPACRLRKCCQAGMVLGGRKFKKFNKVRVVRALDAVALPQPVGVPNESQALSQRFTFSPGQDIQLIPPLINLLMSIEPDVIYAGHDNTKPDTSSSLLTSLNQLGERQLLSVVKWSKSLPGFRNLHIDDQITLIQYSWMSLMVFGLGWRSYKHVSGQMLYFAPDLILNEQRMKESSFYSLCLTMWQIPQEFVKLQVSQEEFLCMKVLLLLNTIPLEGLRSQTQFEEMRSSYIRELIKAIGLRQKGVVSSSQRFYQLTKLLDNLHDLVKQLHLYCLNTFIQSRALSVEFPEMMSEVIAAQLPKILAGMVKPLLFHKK
Chain of Nuclear receptor subfamily 1 group I member 2 (Homo sapiens) (O75469 whole entry, looked up): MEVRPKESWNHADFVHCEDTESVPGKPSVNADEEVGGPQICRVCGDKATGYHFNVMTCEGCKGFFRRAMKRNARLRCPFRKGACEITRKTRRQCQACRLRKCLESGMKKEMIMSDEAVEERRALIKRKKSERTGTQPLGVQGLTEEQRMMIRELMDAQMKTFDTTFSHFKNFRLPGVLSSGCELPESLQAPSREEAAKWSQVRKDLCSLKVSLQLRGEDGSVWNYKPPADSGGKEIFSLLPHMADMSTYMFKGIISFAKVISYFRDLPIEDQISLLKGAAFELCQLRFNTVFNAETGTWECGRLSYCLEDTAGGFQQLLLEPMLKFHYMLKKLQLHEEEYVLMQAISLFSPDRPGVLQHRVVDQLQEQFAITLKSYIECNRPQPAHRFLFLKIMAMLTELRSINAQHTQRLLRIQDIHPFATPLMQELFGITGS
Chain of Thyrotropin-releasing hormone receptor (Homo sapiens) (P34981 whole entry, looked up): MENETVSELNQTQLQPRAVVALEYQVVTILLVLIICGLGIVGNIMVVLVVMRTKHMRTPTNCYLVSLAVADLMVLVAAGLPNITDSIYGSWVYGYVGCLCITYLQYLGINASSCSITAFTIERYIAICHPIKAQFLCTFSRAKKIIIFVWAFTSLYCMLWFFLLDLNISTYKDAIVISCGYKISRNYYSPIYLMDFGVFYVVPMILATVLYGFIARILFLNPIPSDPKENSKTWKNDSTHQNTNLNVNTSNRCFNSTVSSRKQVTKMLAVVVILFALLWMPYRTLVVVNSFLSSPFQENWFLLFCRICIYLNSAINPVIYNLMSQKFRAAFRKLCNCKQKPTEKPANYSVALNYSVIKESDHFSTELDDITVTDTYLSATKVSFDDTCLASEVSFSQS

As for `CCCCN(N=O)C(=N)N[N+](=O)[O-]`, the Potency entry in [1], in experiment [2], in experiment [3], in [4], in experiment [5] and in experiment [6] was “inactive” in each case. In addition, the Potency entry in experiment [7], in [9], in experiment [10], in experiment [11], in experiment [13] and in [14] was “inactive” throughout. For the same compound, in experiment [8], the outcome was inactive. The Potency in experiment [12] is 62.4 µM (active).

With `COc1nn(C(=O)NS(=O)(=O)c2ccccc2OC(F)(F)F)c(=O)n1C`, the Potency result in [15], in [1], in [5], in experiment [6], in [7] and in experiment [9] was “inactive” each time. For the same compound, the Potency result in experiment [10], in experiment [16], in experiment [11], in experiment [12], in experiment [13] and in experiment [17] was “inactive” throughout. Also, in [14], the Potency result was “inactive”. For the same compound, the result in experiment [8] was inactive.

Turning to `C=CC(=O)OC(C)(C)C`, the Potency entry in experiment [15], in [1], in experiment [4], in experiment [5], in [7] and in experiment [9] was “inactive” in each case. Also, the Potency entry in experiment [16], in experiment [11], in [12], in experiment [13], in [17] and in experiment [14] was “inactive” in each case. Also, the compound was classed as inactive in experiment [8].

For the compound `CCOC(=O)[C@]1(c2ccccc2)Oc2ccccc2[C@@H]1N`, the Potency entry in experiment [15], in [2], in experiment [4], in experiment [6], in [9] and in [10] was “inactive” in each case. The Potency entry in experiment [11], in experiment [13] and in experiment [17] was “inactive” in each case. Moreover, in experiment [8], the outcome was inactive.

Consider `COC(=O)C(Br)CBr` (stereo not drawn), for which the Potency entry in experiment [1], in experiment [2], in experiment [3], in experiment [5], in [6] and in experiment [7] was “inactive” each time. Moreover, the Potency result in experiment [9], in experiment [10], in experiment [16], in [11], in [12] and in experiment [13] was “inactive” each time. The Potency entry in experiment [17] and in [14] was “inactive” in each case. Further, the compound was classed as inactive in experiment [8].

As to `Nc1ccc(N=Nc2ccc(-c3ccc(N=Nc4c(S(=O)(=O)O)cc5cc(S(=O)(=O)O)c(N=Nc6ccccc6)c(O)c5c4N)cc3)cc2)c(N)c1`, the Potency in experiment [1] is 15.7 µM (active); in [16], 17.6 µM (active); in experiment [12], 17.6 µM (active); in experiment [17], 19.7 µM (active). In addition, the Potency entry in experiment [2], in experiment [3], in experiment [4], in experiment [5], in experiment [6] and in experiment [7] was “inactive” in each case. In addition, the Potency result in experiment [11] and in [13] was “inactive” throughout. Moreover, the outcome in [8] was inactive.

As for `COc1cc(Cl)c(OC)cc1Cl`, the Potency result in experiment [1], in [2], in experiment [3], in experiment [5], in experiment [6] and in experiment [7] was “inactive” throughout. In addition, the Potency entry in experiment [9], in experiment [10], in [16], in [11], in experiment [12] and in experiment [13] was “inactive” throughout. Also, the Potency result in experiment [17] and in experiment [14] was “inactive” throughout. Moreover, in experiment [8], the call was inactive.

Consider `S=C=NCc1ccccc1`, for which the Potency entry in [15], in [1], in [5], in experiment [6], in experiment [7] and in experiment [9] was “inactive” throughout. The Potency result in [10], in [16], in experiment [11], in experiment [12] and in experiment [13] was “inactive” each time. Moreover, the outcome in experiment [8] was inactive. In experiment [14], the Potency was 61.8 µM (active).

`CCCN(CCC)c1c([N+](=O)[O-])cc(S(C)(=O)=O)cc1[N+](=O)[O-]`: the Potency result in experiment [1], in experiment [2], in experiment [4], in experiment [5], in [6] and in experiment [7] was “inactive” in each case. The Potency entry in [16], in experiment [11] and in [13] was “inactive” in each case. For the same compound, the compound was classed as inactive in experiment [8]. In addition, the Potency in experiment [14] was 2.43 µM (active).
